Measured values as given in ChEMBL document CHEMBL5724796, “Tm Shift (DSF) assay results for EUbOPEN Chemogenomics Library” (2024).
Non-standard residues stand in square brackets, D forms with d. Residues, ends and D or L forms follow the SMILES beside them. Nle = CCCC[C@H](N)C(=O)O

Tests used:
Conditions in all cases: Compound concentration 20.0 uM
[1] = target: Tyrosine-protein kinase ABL1 (Homo sapiens) (UniProt P00519)
[2] = target: Bromodomain-containing protein 4 (Homo sapiens) (UniProt O60885)
[3] = target: Cyclin-dependent kinase 2 (Homo sapiens) (UniProt P24941)
[4] = target: Casein kinase I isoform delta (Homo sapiens) (UniProt P48730)
Chain of Casein kinase I isoform delta (Homo sapiens) (P48730 whole entry, looked up, canonical isoform): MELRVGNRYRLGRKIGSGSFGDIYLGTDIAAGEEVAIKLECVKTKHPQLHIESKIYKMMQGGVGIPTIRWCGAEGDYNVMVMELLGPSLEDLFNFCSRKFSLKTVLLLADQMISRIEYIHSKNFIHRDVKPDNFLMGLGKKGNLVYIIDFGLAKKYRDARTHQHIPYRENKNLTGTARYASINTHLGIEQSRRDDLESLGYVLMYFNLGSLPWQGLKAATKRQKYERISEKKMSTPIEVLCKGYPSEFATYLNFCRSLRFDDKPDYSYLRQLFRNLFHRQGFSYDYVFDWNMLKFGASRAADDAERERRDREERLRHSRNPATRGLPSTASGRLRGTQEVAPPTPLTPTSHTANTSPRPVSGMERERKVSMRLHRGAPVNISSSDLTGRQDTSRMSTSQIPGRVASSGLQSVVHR

[5] = target: Glycogen synthase kinase-3 beta (Homo sapiens) (UniProt P49841)
Chain of Glycogen synthase kinase-3 beta (Homo sapiens) (P49841 whole entry, looked up): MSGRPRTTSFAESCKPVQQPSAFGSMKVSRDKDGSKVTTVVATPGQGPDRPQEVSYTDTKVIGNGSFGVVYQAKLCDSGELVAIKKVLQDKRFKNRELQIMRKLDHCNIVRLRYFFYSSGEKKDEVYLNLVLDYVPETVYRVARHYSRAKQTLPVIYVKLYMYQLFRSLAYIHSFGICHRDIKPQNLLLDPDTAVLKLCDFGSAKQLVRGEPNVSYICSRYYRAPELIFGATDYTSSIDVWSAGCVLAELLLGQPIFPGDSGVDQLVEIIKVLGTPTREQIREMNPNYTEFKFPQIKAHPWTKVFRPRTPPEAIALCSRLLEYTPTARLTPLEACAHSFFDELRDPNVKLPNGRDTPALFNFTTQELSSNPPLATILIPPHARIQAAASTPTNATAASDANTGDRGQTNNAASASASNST

[6] = target: Mitogen-activated protein kinase 1 (Homo sapiens) (UniProt P28482)
Chain of Mitogen-activated protein kinase 1 (Homo sapiens) (P28482 whole entry): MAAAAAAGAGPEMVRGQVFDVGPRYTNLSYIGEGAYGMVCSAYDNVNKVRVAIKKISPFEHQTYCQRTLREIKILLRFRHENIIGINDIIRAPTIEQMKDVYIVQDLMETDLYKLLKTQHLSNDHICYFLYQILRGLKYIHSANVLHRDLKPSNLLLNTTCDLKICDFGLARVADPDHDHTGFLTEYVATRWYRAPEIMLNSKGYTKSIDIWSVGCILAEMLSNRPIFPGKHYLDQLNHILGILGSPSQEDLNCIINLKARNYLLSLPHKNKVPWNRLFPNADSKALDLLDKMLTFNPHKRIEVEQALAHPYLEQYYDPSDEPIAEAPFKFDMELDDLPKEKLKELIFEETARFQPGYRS

[7] = target: T1, Aurora kinase A (Homo sapiens) (UniProt O14965)
T1 sequence (whole entry): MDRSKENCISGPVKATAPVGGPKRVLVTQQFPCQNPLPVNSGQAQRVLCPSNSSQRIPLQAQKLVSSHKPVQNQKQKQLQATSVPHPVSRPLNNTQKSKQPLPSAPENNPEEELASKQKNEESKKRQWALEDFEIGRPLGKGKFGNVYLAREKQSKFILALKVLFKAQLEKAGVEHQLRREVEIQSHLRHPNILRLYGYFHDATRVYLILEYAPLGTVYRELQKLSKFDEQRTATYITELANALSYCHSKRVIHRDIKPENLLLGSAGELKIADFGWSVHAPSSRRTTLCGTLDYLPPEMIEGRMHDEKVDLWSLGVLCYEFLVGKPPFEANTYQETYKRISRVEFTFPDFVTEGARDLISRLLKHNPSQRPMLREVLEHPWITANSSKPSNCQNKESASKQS

[8] = target: T2, Transcription intermediary factor 1-alpha (Homo sapiens) (UniProt O15164)
T2 sequence (whole entry): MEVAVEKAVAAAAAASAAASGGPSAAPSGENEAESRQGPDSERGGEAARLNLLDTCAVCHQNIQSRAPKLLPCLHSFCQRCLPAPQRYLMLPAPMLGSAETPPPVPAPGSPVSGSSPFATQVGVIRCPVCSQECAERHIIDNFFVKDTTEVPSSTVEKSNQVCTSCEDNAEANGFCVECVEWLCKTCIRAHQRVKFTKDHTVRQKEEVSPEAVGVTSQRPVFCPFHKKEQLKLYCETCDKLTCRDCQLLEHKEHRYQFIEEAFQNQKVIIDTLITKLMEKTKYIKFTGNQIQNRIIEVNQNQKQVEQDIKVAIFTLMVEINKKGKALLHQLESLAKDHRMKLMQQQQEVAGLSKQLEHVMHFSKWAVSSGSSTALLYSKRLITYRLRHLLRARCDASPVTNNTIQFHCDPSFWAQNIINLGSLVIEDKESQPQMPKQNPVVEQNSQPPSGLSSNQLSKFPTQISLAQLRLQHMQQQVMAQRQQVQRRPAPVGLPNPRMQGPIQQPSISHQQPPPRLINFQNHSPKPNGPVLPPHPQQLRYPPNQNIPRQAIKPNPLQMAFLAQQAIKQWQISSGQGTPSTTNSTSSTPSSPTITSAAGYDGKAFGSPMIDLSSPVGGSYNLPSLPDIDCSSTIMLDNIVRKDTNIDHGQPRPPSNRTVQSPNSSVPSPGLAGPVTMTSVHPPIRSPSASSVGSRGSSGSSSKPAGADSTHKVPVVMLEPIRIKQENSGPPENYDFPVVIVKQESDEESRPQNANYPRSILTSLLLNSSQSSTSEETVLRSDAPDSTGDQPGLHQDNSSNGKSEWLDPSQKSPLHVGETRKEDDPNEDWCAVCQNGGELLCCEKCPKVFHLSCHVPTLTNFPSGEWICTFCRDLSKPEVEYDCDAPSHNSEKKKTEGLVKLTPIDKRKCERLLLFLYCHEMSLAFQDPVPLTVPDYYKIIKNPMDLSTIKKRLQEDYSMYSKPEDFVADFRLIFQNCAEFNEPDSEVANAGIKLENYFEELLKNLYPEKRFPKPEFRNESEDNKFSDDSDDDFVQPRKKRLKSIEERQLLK

Chain of Tyrosine-protein kinase ABL1 (Homo sapiens) (P00519 whole entry): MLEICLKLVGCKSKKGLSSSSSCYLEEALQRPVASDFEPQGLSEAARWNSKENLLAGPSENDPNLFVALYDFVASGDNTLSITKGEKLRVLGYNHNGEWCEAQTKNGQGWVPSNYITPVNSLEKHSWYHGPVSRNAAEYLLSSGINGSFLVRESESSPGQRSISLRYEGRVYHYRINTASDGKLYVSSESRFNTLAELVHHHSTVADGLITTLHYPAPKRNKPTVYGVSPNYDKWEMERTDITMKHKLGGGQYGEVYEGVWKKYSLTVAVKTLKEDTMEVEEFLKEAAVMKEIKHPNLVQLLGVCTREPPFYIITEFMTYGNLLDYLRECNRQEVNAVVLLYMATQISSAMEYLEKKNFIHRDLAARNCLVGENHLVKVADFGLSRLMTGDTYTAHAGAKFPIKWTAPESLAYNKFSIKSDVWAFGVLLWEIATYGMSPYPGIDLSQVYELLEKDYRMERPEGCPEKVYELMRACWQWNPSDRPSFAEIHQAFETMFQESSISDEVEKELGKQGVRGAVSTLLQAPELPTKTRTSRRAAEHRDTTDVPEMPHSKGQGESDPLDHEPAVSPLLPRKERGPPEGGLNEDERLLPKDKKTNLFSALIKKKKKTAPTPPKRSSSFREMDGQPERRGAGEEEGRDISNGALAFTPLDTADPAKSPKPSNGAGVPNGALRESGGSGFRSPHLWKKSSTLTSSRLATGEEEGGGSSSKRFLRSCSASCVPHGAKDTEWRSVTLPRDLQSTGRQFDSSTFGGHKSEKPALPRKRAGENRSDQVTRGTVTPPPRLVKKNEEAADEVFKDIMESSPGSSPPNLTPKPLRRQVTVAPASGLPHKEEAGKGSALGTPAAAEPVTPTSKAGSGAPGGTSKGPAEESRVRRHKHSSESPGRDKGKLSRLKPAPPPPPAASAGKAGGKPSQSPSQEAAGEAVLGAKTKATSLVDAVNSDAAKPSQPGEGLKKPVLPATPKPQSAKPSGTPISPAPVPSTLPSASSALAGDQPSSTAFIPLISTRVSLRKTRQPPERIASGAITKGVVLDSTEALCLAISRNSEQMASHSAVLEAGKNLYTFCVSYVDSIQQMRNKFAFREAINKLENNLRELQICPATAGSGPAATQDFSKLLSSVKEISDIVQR

| Compound | ΔTm [1] | ΔTm [2] | ΔTm [3] | ΔTm [4] | ΔTm [5] | ΔTm [6] | ΔTm [7] | ΔTm [8] |
| --- | --- | --- | --- | --- | --- | --- | --- | --- |
| COC(=O)[C@@H]1CC2=CC(=O)CC[C@]2(C)[C@@]23O[C@@H]2C[C@@]2(C)[C@@H](CC[C@@]24CCC(=O)O4)[C@H]13 | 0.55 °C | -1.74 °C | -0.21 °C | 0.47 °C | -0.8 °C | 0.21 °C | -0.81 °C | -0.62 °C |
| O=C(NC[C@H](O)CN1CCc2ccccc2C1)c1cc(NC2COC2)ncn1 | 0.58 °C | -1.3 °C | 0.75 °C | 0.5 °C | -0.25 °C | 0.04 °C | -0.01 °C | -0.84 °C |
| Cc1nn2c(nc(O)c3cccnc32)c1C#N | 0.68 °C | -3.07 °C | 0.02 °C | -0.11 °C | -0.51 °C | 0.18 °C | -2.1 °C | 1.17 °C |
| Nc1cccc(Nc2ncc(-c3ccc(Cl)cc3)o2)c1 | 9.33 °C | 0.39 °C | 9.01 °C | 0.43 °C | 7.51 °C | 0.54 °C | 6.87 °C | -0.45 °C |
| CCCC(NC(=O)C(CC(C)C)NC(=O)OCc1ccccc1)C(=O)C(=O)NCc1ccccn1 (racemic) | 0.33 °C | -1.67 °C | -0.66 °C | 0.03 °C | -0.68 °C | -0.49 °C | -1.04 °C | -0.95 °C |
| Fc1ccc(CNc2ncnc3ccc(F)cc23)cc1 | 1.11 °C | -2.88 °C | 0.04 °C | 0.46 °C | 0.18 °C | 0.19 °C | -1.03 °C | -0.4 °C |
| O=c1[nH][nH]c(=O)c2cc(OCc3ccccc3F)ccc12 | 3.37 °C | -1.6 °C | 0.72 °C | -6.69 °C | 1.24 °C | -14.6 °C | -0.33 °C | 0 °C |
| CCCOc1ccc(NC(=O)CN2CCN(C)CC2)cc1-c1nc(CC)c(CC)c(=O)[nH]1 | 0.61 °C | -1.93 °C | 0.23 °C | -0.21 °C | -0.28 °C | 0.66 °C | -2.39 °C | -1 °C |
| COc1cc2c(cc1OC)[C@H]1C[C@@H](OC(=O)[C@@H](N)C(C)C)[C@H](CC(C)C)CN1CC2 | 0.26 °C | 1.87 °C | 0.58 °C | -0.31 °C | -0.94 °C | 0.3 °C | -1.54 °C | 0.19 °C |
| Cc1nc(F)ccc1-c1cc(Cn2ccn(C)c2=N)cc(C(=O)NCc2ccc(Cl)c(Cl)c2)c1 | 0.39 °C | -2.09 °C | -0.77 °C | 0.13 °C | -0.9 °C | -0.24 °C | -0.34 °C | -1.96 °C |
| COc1ccccc1C(=O)Nc1cc2c(cc1N1CCCCC1)n(C)c(=O)n2C | 0.35 °C | -2.11 °C | 0.1 °C | 0.01 °C | 0.08 °C | 0.17 °C | -1.43 °C | -0.76 °C |
| CC(=O)Nc1ccc(-c2cc(-c3ccccc3)nc3cc(C(=O)NCCCn4ccnc4)nn23)cc1 | 0.52 °C | 1.46 °C | -0.15 °C | 1.15 °C | -0.59 °C | 0.9 °C | -0.25 °C | -2.15 °C |
| CN(C(=O)CCCOc1ccc2[nH]c(=O)ccc2c1)C1CCCCC1 | 0.63 °C | -1.68 °C | 0.09 °C | -0.15 °C | 0.07 °C | 0.58 °C | -2.27 °C | -2.36 °C |
| CCCN1CCN(c2ccc(C(=O)NC3(C(=O)NCC#N)CCCCC3)cc2)CC1 | 0.17 °C | -1.33 °C | 0.57 °C | 0.09 °C | -0.34 °C | -0.16 °C | -0.29 °C | -0.56 °C |
| CC(C)CCn1c(CN2CCN(C(=O)C3CC3)CC2)nc2c1c(=O)n(C)c(=O)n2C | 0.68 °C | -2.93 °C | 0.17 °C | -0.39 °C | -0.45 °C | 0.11 °C | -2.45 °C | 0.08 °C |
| CCCC[C@@H](C=O)NC(=O)[C@H](CC(C)C)NC(=O)[C@H](CC(C)C)NC(C)=O (Ac-Leu-Leu-[Nle]-aldehyde) | 0.18 °C | -2.71 °C | 0.09 °C | 0.12 °C | -0.45 °C | 0.06 °C | -1.13 °C | -1.21 °C |
| COc1cccc(-c2nccc3c2CN(c2ccccc2)C3=O)c1 | 0.76 °C | -1.35 °C | -1.3 °C | 0.41 °C | -2.56 °C | -4.49 °C | -4.93 °C | -1.44 °C |
| Cc1ccc(C(=O)Nc2ccc(S(=O)(=O)O)c3cc(S(=O)(=O)O)cc(S(=O)(=O)O)c23)cc1NC(=O)c1cccc(NC(=O)Nc2cccc(C(=O)Nc3cc(C(=O)Nc4ccc(S(=O)(=O)O)c5cc(S(=O)(=O)O)cc(S(=O)(=O)O)c45)ccc3C)c2)c1 | 0.88 °C | -5.41 °C | -2.98 °C | -1.4 °C | -0.55 °C | -0.68 °C | 0 °C | -1.19 °C |
| O=C(NCCCCCCCCNC(=O)C(Cl)Cl)C(Cl)Cl | 0.05 °C | -2.38 °C | -0.1 °C | -0.18 °C | -1.79 °C | -0.02 °C | -1.73 °C | 1.02 °C |
| COc1cc(C(C)C)c2c(c1)S(=O)(=O)N(COc1cc(=O)n3cccc(OCCN4CCCCC4)c3n1)C2=O | 0.26 °C | -2.34 °C | -0.17 °C | 0.5 °C | 0.26 °C | -0.23 °C | 2.88 °C | -1.28 °C |
| CN(C)CCCNC(=O)c1ccc(-c2cc(O)c3ncccc3c2)cc1 | 1.29 °C | 1.76 °C | 0.45 °C | 0.58 °C | 0.54 °C | 0.28 °C | -1.28 °C | 1.21 °C |
| N#Cc1cccnc1N1CCN(C(=O)c2cccc(Cc3n[nH]c(=O)c4ccccc34)c2)CC1 | 0.57 °C | -2.92 °C | 0.15 °C | 0.14 °C | -0.23 °C | 0.24 °C | -2.06 °C | -0.96 °C |
